The text below walks through data of publication PMC7862700, “An all-to-all approach to the identification of sequence-specific readers for epigenetic DNA modifications on cytosine”.

What all share (experiment): DAPPL (digital affinity profiling via proximity ligation, sequencing); 10 mM Tris-HCl pH 7.5, 50 mM NaCl, 1 mM DTT, 4% glycerol, room temperature, 30 min; GST-TFs on glutathione beads, 16-mer random dsDNA library, 0.1% formaldehyde crosslink after washing; high values mean tight binding
For one assay, the target named is T1, FLI1 (Homo sapiens, UniProt Q01543 1-452).
T1 sequence: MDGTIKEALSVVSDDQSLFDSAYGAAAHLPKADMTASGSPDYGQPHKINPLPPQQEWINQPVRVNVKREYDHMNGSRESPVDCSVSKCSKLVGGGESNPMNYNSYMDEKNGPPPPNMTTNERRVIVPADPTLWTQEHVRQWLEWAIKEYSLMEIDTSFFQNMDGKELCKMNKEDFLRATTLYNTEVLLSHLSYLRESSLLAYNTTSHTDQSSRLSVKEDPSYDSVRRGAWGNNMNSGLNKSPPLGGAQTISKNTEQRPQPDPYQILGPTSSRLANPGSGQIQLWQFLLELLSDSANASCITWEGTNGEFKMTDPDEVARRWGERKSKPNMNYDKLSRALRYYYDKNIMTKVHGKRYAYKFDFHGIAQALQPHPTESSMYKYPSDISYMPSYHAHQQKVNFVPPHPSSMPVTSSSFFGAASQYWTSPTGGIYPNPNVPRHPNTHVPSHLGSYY
The settings on record: protein: recombinant; tags: N-terminal GST; dsDNA, one strand shown. The essentials: (§1)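 Beads coated with glutathione captured GST-fused human transcription factors that had been expressed in yeast, and the factors were then given DNA barcodes and pooled with a tag-only sample. The pools were incubated with 200 nmole of a random double-stranded 16-mer DNA library in Tris/NaCl/DTT/glycerol buffer for 30 min at room temperature, washed, crosslinked with 0.1% formaldehyde and proximity-ligated with BsaI/T4 ligase at 37 °C for 1 h. PCR amplification and Illumina NextSeq500 sequencing came last. Binding signal is each hexamer's read frequency for a factor divided by its frequency for the tag-only sample.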

A further assay concerns the target T2, ELK1 (Homo sapiens, UniProt P19419 1-428).
T2 sequence: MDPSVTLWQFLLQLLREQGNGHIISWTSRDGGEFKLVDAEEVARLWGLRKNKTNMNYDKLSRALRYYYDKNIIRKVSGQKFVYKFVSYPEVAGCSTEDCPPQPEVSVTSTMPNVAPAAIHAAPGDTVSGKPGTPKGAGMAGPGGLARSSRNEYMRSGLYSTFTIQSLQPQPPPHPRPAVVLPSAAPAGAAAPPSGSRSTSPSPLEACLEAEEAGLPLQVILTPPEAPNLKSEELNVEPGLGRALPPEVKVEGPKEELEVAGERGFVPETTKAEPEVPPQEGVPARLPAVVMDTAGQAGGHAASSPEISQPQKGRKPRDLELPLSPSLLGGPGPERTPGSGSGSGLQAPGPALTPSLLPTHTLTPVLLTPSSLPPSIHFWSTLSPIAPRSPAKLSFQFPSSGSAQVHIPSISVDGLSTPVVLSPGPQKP
The note with it: protein: recombinant; tags: N-terminal GST; dsDNA, one strand shown. Summed up: as §1

The target of the next assay is T3, GABPA (Homo sapiens, UniProt Q06546 1-454).
T3 sequence: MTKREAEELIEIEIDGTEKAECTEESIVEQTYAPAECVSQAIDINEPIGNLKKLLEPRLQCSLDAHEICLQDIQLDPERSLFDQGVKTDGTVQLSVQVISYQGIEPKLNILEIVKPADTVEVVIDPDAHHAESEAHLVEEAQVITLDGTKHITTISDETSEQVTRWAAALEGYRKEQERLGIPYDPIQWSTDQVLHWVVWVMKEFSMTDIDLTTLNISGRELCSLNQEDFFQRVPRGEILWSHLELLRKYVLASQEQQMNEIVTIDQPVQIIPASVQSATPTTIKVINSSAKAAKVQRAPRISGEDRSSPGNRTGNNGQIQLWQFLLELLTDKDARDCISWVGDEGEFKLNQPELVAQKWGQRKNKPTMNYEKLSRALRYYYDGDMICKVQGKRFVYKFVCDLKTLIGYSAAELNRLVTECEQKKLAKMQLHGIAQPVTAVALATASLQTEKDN
The note with it: protein: recombinant; tags: N-terminal GST; dsDNA, one strand shown. The essentials: as §1

The target of another assay is T4, ERG (Homo sapiens, UniProt P11308 1-479).
T4 sequence: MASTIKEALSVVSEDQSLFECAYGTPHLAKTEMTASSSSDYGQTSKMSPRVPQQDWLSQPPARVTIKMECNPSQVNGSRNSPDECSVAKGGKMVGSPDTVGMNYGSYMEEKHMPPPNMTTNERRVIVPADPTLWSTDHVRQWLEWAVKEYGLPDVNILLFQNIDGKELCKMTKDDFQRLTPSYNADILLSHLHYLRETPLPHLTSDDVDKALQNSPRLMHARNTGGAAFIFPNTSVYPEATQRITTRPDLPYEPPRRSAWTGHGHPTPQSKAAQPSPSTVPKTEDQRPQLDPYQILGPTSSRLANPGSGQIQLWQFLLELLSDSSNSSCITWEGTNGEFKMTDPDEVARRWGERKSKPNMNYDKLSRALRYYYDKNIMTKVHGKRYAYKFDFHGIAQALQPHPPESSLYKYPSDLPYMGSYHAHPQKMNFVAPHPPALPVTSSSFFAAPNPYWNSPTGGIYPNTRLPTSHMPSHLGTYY
The note with it: protein: recombinant; tags: N-terminal GST; dsDNA, one strand shown. The essentials: as §1

For the next assay, the target named is ELF1 (Homo sapiens, UniProt P32519 1-619). The settings on record: protein: recombinant; tags: N-terminal GST; dsDNA, one strand shown. Summed up: as §1
ELF1, sequence (P32519 whole entry): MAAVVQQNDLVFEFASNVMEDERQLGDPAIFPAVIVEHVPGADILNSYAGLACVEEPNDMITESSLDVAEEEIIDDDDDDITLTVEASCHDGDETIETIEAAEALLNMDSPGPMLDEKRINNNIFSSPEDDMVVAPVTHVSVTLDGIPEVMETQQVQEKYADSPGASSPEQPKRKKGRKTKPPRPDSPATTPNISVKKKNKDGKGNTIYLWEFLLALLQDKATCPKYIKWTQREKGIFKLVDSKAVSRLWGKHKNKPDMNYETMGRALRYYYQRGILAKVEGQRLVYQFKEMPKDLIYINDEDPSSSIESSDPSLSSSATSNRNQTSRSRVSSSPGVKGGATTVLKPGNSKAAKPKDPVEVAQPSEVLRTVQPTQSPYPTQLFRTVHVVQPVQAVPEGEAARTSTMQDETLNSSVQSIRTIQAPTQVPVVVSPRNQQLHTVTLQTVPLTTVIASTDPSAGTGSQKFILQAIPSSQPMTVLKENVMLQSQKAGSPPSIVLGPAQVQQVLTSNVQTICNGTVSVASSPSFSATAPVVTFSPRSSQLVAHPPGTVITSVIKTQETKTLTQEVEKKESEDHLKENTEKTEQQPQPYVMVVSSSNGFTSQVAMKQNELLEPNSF
A further assay concerns the target T5, EHF (Homo sapiens, UniProt Q9NZC4 1-300).
T5 sequence: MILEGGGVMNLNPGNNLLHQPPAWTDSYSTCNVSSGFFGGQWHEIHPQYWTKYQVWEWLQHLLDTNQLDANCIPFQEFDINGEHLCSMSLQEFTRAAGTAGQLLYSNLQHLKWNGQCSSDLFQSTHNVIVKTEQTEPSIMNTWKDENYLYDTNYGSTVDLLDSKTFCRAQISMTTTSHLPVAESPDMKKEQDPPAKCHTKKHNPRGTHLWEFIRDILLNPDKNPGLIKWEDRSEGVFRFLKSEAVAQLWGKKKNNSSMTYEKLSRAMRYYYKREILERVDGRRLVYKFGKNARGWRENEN
The settings on record: protein: recombinant; tags: N-terminal GST; dsDNA, one strand shown. Summed up:
as §1

In the next assay the target is SPI1 (Homo sapiens, UniProt P17947 1-270). The settings on record: protein: recombinant; tags: N-terminal GST; dsDNA, one strand shown. Summed up: as §1
Another assay addresses SPIB (Homo sapiens, UniProt Q01892 1-262). The settings on record: protein: recombinant; tags: N-terminal GST; dsDNA, one strand shown. The essentials:
as §1

The target of the next assay is T6, ELK3 (Homo sapiens, UniProt P41970 1-407).
T6 sequence: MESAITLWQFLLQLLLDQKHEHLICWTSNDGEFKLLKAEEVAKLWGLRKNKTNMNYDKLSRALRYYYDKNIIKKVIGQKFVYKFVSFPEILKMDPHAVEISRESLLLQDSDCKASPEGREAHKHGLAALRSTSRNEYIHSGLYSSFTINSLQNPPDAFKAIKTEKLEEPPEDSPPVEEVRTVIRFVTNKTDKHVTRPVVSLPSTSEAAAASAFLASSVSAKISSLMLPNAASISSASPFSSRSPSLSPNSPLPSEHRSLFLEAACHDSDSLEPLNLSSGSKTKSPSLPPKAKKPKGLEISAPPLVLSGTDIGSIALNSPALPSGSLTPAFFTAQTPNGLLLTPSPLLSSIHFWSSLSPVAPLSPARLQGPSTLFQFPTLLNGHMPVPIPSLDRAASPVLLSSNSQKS
The settings on record: protein: recombinant; tags: N-terminal GST; dsDNA, one strand shown. Summed up:
as §1

Another assay concerns the target T7, FEV (Homo sapiens, UniProt Q99581 1-238).
T7 sequence: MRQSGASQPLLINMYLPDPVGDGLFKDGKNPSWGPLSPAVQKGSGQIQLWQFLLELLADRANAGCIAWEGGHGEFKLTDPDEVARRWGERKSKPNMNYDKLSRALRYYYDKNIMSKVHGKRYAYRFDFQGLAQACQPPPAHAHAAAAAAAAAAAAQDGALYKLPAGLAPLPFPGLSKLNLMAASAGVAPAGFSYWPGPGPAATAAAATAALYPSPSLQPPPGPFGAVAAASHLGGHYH
The settings on record: protein: recombinant; tags: N-terminal GST; dsDNA, one strand shown. The essentials:
as §1

The next assay deals with ETV5 (Homo sapiens, UniProt P41161 1-510). The settings on record: protein: recombinant; tags: N-terminal GST; dsDNA, one strand shown. The essentials: as §1
ETV5, sequence (P41161 whole entry): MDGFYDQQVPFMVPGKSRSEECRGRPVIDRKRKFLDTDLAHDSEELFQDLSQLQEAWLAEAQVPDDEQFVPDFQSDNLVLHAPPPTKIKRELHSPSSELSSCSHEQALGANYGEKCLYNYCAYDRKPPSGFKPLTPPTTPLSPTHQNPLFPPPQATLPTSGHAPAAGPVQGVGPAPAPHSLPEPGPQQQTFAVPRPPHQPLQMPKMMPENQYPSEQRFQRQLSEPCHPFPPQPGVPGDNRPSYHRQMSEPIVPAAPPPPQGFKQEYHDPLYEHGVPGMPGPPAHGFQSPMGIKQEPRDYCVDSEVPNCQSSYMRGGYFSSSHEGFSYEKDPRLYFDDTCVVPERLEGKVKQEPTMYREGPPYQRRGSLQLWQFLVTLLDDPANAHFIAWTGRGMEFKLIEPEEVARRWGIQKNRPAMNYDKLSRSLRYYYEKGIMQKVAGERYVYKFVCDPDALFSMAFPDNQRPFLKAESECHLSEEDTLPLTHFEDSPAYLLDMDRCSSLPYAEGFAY
A further assay has as its target HSF1 (Homo sapiens, UniProt Q00613 1-529). The note with it: protein: recombinant; tags: N-terminal GST; chain copies: 3; dsDNA, one strand shown. Summed up:
as §1

Another assay concerns the target T8, SPIC (Homo sapiens, UniProt Q8N5J4 1-248).
T8 sequence: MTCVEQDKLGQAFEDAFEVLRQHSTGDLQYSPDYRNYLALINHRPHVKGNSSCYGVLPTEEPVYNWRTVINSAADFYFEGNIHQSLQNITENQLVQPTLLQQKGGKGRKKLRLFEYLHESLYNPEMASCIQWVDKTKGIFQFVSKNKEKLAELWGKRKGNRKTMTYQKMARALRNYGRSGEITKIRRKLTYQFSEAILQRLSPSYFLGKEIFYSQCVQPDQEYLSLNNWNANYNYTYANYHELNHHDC
The settings on record: protein: recombinant; tags: N-terminal GST; dsDNA, one strand shown. Summed up: as §1

A further assay addresses ELF4 (Homo sapiens, UniProt Q99607 1-663). The settings on record: protein: recombinant; tags: N-terminal GST; dsDNA, one strand shown. Summed up:
as §1

The target in another assay is T9, ELK4 (Homo sapiens, UniProt P28324-2 1-405).
T9 sequence: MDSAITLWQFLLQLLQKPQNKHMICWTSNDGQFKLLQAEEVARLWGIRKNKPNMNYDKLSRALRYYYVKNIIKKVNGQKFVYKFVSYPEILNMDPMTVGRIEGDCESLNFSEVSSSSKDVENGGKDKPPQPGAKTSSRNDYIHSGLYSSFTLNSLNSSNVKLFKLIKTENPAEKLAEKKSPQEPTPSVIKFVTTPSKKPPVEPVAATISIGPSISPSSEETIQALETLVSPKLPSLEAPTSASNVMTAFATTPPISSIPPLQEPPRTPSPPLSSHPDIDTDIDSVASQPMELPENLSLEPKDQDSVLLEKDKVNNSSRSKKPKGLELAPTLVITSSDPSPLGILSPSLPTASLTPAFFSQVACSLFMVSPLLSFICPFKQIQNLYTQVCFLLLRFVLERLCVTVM
The note with it: protein: recombinant; tags: N-terminal GST; dsDNA, one strand shown. The essentials:
as §1

For a further assay, the target named is T10, ELF3 (Homo sapiens, UniProt P78545 1-371).
T10 sequence: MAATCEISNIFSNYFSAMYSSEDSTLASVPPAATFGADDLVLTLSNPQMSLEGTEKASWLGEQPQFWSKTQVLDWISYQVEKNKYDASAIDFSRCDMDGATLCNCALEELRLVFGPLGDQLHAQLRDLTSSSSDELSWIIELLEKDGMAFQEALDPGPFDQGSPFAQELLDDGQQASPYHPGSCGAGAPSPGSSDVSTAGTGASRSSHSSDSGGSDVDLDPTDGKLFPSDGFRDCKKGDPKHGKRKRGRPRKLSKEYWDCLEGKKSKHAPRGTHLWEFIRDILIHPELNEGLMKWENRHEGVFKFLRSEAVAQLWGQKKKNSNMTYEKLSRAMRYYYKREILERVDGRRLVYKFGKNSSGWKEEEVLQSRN
The settings on record: protein: recombinant; tags: N-terminal GST; dsDNA, one strand shown. The essentials: as §1

The next assay deals with ETV1 (Homo sapiens, UniProt P50549 1-477). The settings on record: protein: recombinant; tags: N-terminal GST; dsDNA, one strand shown. Summed up: as §1
ETV1, sequence (P50549 whole entry): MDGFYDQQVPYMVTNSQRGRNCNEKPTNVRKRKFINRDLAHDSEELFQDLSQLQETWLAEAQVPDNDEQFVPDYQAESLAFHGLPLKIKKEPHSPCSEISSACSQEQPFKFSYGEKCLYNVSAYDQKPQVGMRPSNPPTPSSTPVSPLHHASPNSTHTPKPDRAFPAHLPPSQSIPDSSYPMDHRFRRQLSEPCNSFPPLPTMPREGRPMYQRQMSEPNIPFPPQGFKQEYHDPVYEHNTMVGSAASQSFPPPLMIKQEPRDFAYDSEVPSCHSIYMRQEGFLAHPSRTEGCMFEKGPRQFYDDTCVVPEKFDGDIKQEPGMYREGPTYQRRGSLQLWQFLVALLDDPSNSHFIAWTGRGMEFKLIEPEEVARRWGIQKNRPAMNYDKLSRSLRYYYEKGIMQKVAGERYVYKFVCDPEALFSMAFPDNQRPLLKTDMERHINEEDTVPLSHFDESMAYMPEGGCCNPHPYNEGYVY

SPIB, sequence (Q01892 whole entry): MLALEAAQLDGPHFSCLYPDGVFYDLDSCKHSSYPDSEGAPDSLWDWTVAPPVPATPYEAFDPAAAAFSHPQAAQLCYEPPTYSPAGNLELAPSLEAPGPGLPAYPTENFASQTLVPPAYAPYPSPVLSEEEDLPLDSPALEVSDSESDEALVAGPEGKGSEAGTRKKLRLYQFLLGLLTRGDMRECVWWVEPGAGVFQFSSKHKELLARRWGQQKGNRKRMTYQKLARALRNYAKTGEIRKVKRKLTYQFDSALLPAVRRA
HSF1, sequence (Q00613 whole entry): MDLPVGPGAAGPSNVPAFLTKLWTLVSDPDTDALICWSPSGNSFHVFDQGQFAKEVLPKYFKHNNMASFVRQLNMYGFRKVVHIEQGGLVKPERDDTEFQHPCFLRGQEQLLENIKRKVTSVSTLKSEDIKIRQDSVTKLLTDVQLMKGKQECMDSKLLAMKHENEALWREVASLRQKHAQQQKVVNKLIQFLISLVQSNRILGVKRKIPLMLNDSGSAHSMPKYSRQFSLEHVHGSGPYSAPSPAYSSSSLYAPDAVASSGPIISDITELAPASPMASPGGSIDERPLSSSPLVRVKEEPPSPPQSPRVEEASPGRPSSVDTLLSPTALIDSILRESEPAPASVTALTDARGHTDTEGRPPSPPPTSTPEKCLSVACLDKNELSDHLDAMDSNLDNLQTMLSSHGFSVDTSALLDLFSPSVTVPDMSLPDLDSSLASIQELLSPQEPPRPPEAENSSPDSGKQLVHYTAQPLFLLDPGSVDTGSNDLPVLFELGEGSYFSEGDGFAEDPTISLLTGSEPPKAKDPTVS
ELF4, sequence (Q99607 whole entry): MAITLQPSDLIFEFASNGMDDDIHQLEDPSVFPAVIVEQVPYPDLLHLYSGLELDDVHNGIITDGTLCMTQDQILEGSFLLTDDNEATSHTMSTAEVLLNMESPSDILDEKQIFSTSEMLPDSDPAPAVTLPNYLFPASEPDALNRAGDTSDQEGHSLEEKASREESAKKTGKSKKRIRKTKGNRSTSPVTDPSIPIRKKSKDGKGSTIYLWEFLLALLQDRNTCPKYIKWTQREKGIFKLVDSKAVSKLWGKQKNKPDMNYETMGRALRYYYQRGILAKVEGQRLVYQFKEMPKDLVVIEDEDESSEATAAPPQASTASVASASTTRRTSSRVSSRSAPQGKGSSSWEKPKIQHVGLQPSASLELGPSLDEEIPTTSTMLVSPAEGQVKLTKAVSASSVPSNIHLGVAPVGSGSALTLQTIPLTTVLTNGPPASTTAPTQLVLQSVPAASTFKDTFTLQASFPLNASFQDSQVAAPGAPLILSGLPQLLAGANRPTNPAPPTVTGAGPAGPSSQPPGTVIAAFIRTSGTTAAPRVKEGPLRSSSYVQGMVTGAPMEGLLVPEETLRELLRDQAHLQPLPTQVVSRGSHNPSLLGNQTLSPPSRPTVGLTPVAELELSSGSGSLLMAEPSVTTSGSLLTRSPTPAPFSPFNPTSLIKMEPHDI

Turning to CCTCGT, the binding signal with FLI1 is 1.16 fold enrichment (6-mer frequency, TF over GST control); with ELK1, 1.1 fold enrichment (6-mer frequency, TF over GST control); with GABPA, 1.39 fold enrichment (6-mer frequency, TF over GST control); with ERG, 1.24 fold enrichment (6-mer frequency, TF over GST control); with ELF1 it was 1.3 fold enrichment (6-mer frequency, TF over GST control); with EHF it was 1.18 fold enrichment (6-mer frequency, TF over GST control). For the same sequence, the binding signal is 1.31 fold enrichment (6-mer frequency, TF over GST control) with SPI1; 1.13 fold enrichment (6-mer frequency, TF over GST control) with SPIB; 1.37 fold enrichment (6-mer frequency, TF over GST control) with ELK3; 1.18 fold enrichment (6-mer frequency, TF over GST control) with FEV; 1.19 fold enrichment (6-mer frequency, TF over GST control) with ETV5; 1.08 fold enrichment (6-mer frequency, TF over GST control) with HSF1. Also, the binding signal in the assay with SPIC is 1.25 fold enrichment (6-mer frequency, TF over GST control); with ELF4, 1.25 fold enrichment (6-mer frequency, TF over GST control); in the assay with ELK4, 1.29 fold enrichment (6-mer frequency, TF over GST control); with ELF3, 1.24 fold enrichment (6-mer frequency, TF over GST control); with ETV1, 1.39 fold enrichment (6-mer frequency, TF over GST control).
